{
  "source": "PubChem BioAssay AID1159577",
  "about": "(Broad Institute, 2015)",
  "note": "The whole screen tested about 1,300 compounds, of which about 240 (18%) were called active. About 8% were inconclusive and are not listed. Only a sample is shown. Entries with a potency or affinity are not part of this list. Unmarked numbers belong to inactive results. How the calls were made is not given here.",
  "data": [
    {"assay": "toxicity to human hepatoma HepG2 cells – cell-based, cherry-picked samples, cytotoxicity control, dose response (AID 1159577);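 further: 0% = neutral control wells and -100% = positive control wells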", "conditions": "HepG2 cytotoxicity counterscreen, plate reader; series mostly up to 19.5 µM; activity change, negative = cytotoxicity: at the top concentration", "values": [
      {"smiles": "C[C@@H]1CN([C@@H](C)CO)S(=O)(=O)c2ccc(C#CC3(O)CCCC3)cc2O[C@H]1CN(C)C(=O)c1ccccc1", "activity change, negative = cytotoxicity": "23.2%"},
      {"smiles": "CN1c2ccc(-c3cccc(F)c3)cc2[C@@H]2[C@@H](CCN2C(=O)C2CC2)[C@@H]1CO", "activity change, negative = cytotoxicity": "11.9%"},
      {"smiles": "N#C[C@H]1[C@@H](c2ccccc2-c2ccccc2F)[C@@H](CO)N1C(=O)C1CCOCC1", "activity change, negative = cytotoxicity": "16%"},
      {"smiles": "CO[C@@H]1CN(C)C(=O)c2ccc(NC(=O)Nc3ccc(C(F)(F)F)cc3)cc2OC[C@@H](C)NC[C@@H]1C", "activity change, negative = cytotoxicity": "-17.8% [at 21 µM]"},
      {"smiles": "CO[C@H]1CN(C)C(=O)c2ccc(NC(=O)Nc3ccc(C(F)(F)F)cc3)cc2OC[C@H](C)NC[C@H]1C", "activity change, negative = cytotoxicity": "-23.7%"},
      {"smiles": "CO[C@@H]1CN(C)C(=O)c2ccc(NC(=O)Nc3ccc(C(F)(F)F)cc3)cc2OC[C@H](C)NC[C@H]1C", "activity change, negative = cytotoxicity": "-28.1%"},
      {"smiles": "CO[C@H]1CN(C)C(=O)c2ccc(NC(=O)Nc3ccc(C(F)(F)F)cc3)cc2OC[C@@H](C)NC[C@@H]1C", "activity change, negative = cytotoxicity": "-22.1%"},
      {"smiles": "Cc1ccc(-c2ccccc2[C@H]2[C@@H](C#N)N(C(=O)NC3CCCC3)[C@H]2CO)cc1", "activity change, negative = cytotoxicity": "9.07% [at 21 µM]"},
      {"smiles": "COc1ccc(S(=O)(=O)N(C)C[C@@H]2Oc3cc(-c4ccccc4OC)ccc3S(=O)(=O)N([C@H](C)CO)C[C@H]2C)cc1", "activity change, negative = cytotoxicity": "10.8%"},
      {"smiles": "CCCC(=O)Nc1ccc2c(c1)OC[C@H](C)N(Cc1ccc(-c3ccccn3)cc1)C[C@H](C)[C@H](OC)CN(C)C2=O", "activity change, negative = cytotoxicity": "19.9%"},
      {"smiles": "CO[C@@H]1CN(C)C(=O)c2ccc(NC(=O)C3CC3)cc2OC[C@@H](C)N(Cc2cccc(F)c2)C[C@H]1C", "activity change, negative = cytotoxicity": "-15.8%"},
      {"smiles": "CCC(=O)Nc1ccc2c(c1)C(=O)N(C)C[C@H](OC)[C@H](C)CN(Cc1cccc(F)c1)[C@@H](C)CO2", "activity change, negative = cytotoxicity": "-7.08%"},
      {"smiles": "COc1ccc(CN(C)C[C@@H]2OCc3cn(nn3)CCCC(=O)N([C@H](C)CO)C[C@H]2C)cc1", "activity change, negative = cytotoxicity": "9.36%"},
      {"smiles": "COc1ccccc1CN1C[C@@H](C)[C@H](OC)CN(C)C(=O)c2cc(NC(=O)Nc3ccccc3OC)ccc2OC[C@H]1C", "activity change, negative = cytotoxicity": "-9.22% [at 21 µM]"},
      {"smiles": "C[C@@H]1CN([C@H](C)CO)S(=O)(=O)c2ccc(C#Cc3ccccc3F)cc2O[C@H]1CN(C)C(=O)c1ccc2c(c1)OCO2", "activity change, negative = cytotoxicity": "11%"},
      {"smiles": "COc1cccc(C(=O)Nc2ccc3c(c2)C(=O)N(C)C[C@@H](OC)[C@H](C)CN(CCc2ccccc2)[C@H](C)CO3)c1", "activity change, negative = cytotoxicity": "11%"},
      {"smiles": "C/C=C/c1ccc2c(c1)[C@H]1[C@H](CCN1C(=O)c1ccc(F)cc1)[C@H](CO)N2", "activity change, negative = cytotoxicity": "3.75%"},
      {"smiles": "O=C(Nc1ccccc1F)N1C[C@@H]2[C@H](c3ccccc31)[C@H](CO)N2C(=O)C1CCOCC1", "activity change, negative = cytotoxicity": "10.4%"},
      {"smiles": "COc1ccc2c3c([nH]c2c1)[C@@H](CO)N(Cc1cc(F)ccc1F)CC31CN(C(=O)C2CCC2)C1", "activity change, negative = cytotoxicity": "-20.9%"},
      {"smiles": "CN(C)C(=O)c1ccc(-c2cccc(-c3nc(C(=O)NC4CCCC4)cc4c3[C@H](CCO)N([S@@](=O)C(C)(C)C)C4)c2)cc1", "activity change, negative = cytotoxicity": "-9.78% [at 21 µM]"},
      {"smiles": "CO[C@H]1CN(C)C(=O)c2ccc(NC(=O)c3cccc(Oc4ccccc4)c3)cc2OC[C@@H](C)NC[C@H]1C", "activity change, negative = cytotoxicity": "-8.04%"},
      {"smiles": "CO[C@@H]1CN(C)C(=O)c2ccc(NC(=O)Nc3cccc(F)c3)cc2OC[C@H](C)NC[C@H]1C", "activity change, negative = cytotoxicity": "-1.59%"},
      {"smiles": "COc1ccc(-c2ccc3c(c2)[C@H]2[C@H](CCN2Cc2ccncc2)[C@@H](CO)N3)cc1", "activity change, negative = cytotoxicity": "2.93% [at 21 µM]"},
      {"smiles": "CN1C(=O)c2cc(NC(=O)c3cccc(F)c3)ccc2OC[C@H]2O[C@H](CC(=O)NCC3CCCCC3)CC[C@H]21", "activity change, negative = cytotoxicity": "-15.7%"},
      {"smiles": "CC(C)NC(=O)Nc1ccc2c(c1)C(=O)N(C)[C@H]1CC[C@H](CC(=O)Nc3ccccc3)O[C@H]1CO2", "activity change, negative = cytotoxicity": "11.6%"},
      {"smiles": "CC(C)(C)[S@@](=O)N1Cc2cc(C(=O)N[C@@H]3CCN(Cc4ccccc4)C3)nc(-c3cccc(-c4ccncc4)c3)c2[C@H]1CCO", "activity change, negative = cytotoxicity": "18.4%"},
      {"smiles": "N#Cc1ccc(-c2ccc3c(c2)[C@H]2[C@H](CCN2C(=O)C2CCCC2)[C@H](CO)N3)cc1", "activity change, negative = cytotoxicity": "-4.02%"},
      {"smiles": "COc1cccc(-c2ccc3c(c2)[C@@H]2[C@@H](CCN2S(=O)(=O)c2cn(C)cn2)[C@@H](CO)N3)c1", "activity change, negative = cytotoxicity": "2.19%"},
      {"smiles": "O=C(C[C@H]1CC[C@@H]2[C@H](COC[C@H](O)CN2Cc2cc(F)ccc2F)O1)N[C@@H]1CCN(Cc2ccccc2)C1", "activity change, negative = cytotoxicity": "2.15%"},
      {"smiles": "COc1ccc2c3c([nH]c2c1)[C@@H](CO)N(Cc1nccs1)CC31CCN(Cc2nccs2)CC1", "activity change, negative = cytotoxicity": "-9.57%"},
      {"smiles": "COc1ccc2c3c([nH]c2c1)[C@@H](CO)N(Cc1ccc(Cl)cc1)CC31CCN(Cc2nccs2)CC1", "activity change, negative = cytotoxicity": "-16.6%"},
      {"smiles": "COc1ccc2c3c([nH]c2c1)[C@H](CO)N(Cc1ccccc1)CC31CCN(CC2CC2)CC1", "activity change, negative = cytotoxicity": "-13.9%"},
      {"smiles": "COc1cccc(CN2CC3(CCN(Cc4ccccn4)CC3)c3c([nH]c4cc(OC)ccc34)[C@@H]2CO)c1", "activity change, negative = cytotoxicity": "-5.33%"},
      {"smiles": "COc1ccc2c3c([nH]c2c1)[C@H](CO)N(Cc1ccncc1)CC31CN(Cc2ccc(-c3ccccn3)cc2)C1", "activity change, negative = cytotoxicity": "-10.6%"},
      {"smiles": "COc1ccc2c3c([nH]c2c1)[C@H](CO)N(Cc1ccc(F)cc1)CC31CCN(Cc2ccccn2)CC1", "activity change, negative = cytotoxicity": "3.33%"},
      {"smiles": "C[C@@H]1CN([C@H](C)CO)C(=O)c2cc(NC(=O)CCC(F)(F)F)ccc2O[C@H]1CN(C)C(=O)NC1CCCCC1", "activity change, negative = cytotoxicity": "8.28%"},
      {"smiles": "O=C(C1CCCC1)N1CC[C@@H]2[C@H](CO)Nc3ccc(Br)cc3[C@@H]21", "activity change, negative = cytotoxicity": "-29.2% [at 21 µM]"},
      {"smiles": "COc1ccc2c3c([nH]c2c1)[C@H](CO)N(Cc1ccccc1Cl)CC31CN(C(C)=O)C1", "activity change, negative = cytotoxicity": "-0.4%"},
      {"smiles": "CC(C)(C)[S@@](=O)N1Cc2cc(C(=O)NC3CCC3)nc(-c3cccc(Br)c3)c2[C@H]1CCO", "activity change, negative = cytotoxicity": "-20.4%"},
      {"smiles": "C[C@@H]1CN([C@@H](C)CO)C(=O)c2cccc(NC(=O)Nc3cccc4ccccc34)c2O[C@H]1CN(C)C(=O)NC1CCCCC1", "activity change, negative = cytotoxicity": "-0.959% [at 16 µM]"},
      {"smiles": "COc1ccc2c3c([nH]c2c1)[C@H](CO)N(Cc1ccccc1F)CC31CN(C(=O)C2CCC2)C1", "activity change, negative = cytotoxicity": "15.1%"}
    ]}
  ]
}
